ChEMBL document CHEMBL4888484, “Replenishing the malaria drug discovery pipeline: Screening and hit evaluation of the MMV Hit Generation Library 1 (HGL1) against asexual blood stage Plasmodium falciparum ,using a nano luciferase reporter read-out” (2022)
Out of some 4,800 compounds screened, about 410 (8.5%) showed an effect of 50% or more. The sample as a whole holds a higher share of strong results than the screen did.

What follows are compounds tested on Plasmodium falciparum (assay: Confirmatory screen in NF54 pLDH assay, in single point, at 2uM, 72h). Settings: timepoint 72 hour.
Type: functional, Erythrocyte

Compound | % Inhibition
COc1ccc(Cl)cc1C(=O)N(C1CCOCC1)[C@H]1CCCN(S(C)(=O)=O)C1 | -12%
O=C(NCc1cccc(C(F)(F)F)c1)c1csc(C(=O)NC2CCCC2)n1 | -3%
O=c1[nH]cnc2c1nc(N1CCCCC1)n2C1OC(CO)C(O)C1O (stereo unspecified) | 3%
C=C1C(C)C2C(Cc3c[nH]c4ccccc34)NC(=O)C23C(=O)CC(O)C(O)CC(C)C/C=C/C3C1O (stereo unspecified) | 65%
Cc1ccnc(CNC(=O)N[C@H]2CCc3ccc(F)cc32)c1 | -12%
O=C(Cc1ccc(F)cc1)N[C@H](c1ccccc1)C1CC1 | 2%
O=C1C[C@H](c2cccnc2)c2cnn(C3CCCC3)c2N1 | 16%
CCc1ccc(C2=C[C@@H](c3cccc(OC)c3)n3ncc(C(=O)Nc4ccc(C)cc4)c3N2)cc1 | 70%
COc1cc(C(C)(C)C)c(OCC(=O)N(c2ccccc2)c2ccccc2)cc1C(C)(C)C | 7%
Cc1ccc(-c2c[n+](-c3ccc(OC(F)F)cc3)c3n2CCCCC3)cc1 | 60%
Cc1cc(C)n(-c2nc(Nc3ccc(Cl)cc3)nc(Nc3ccc(Cl)cc3)n2)n1 | 87%
Cc1cc(NC(=O)c2ccc(COc3ccc4ccccc4c3)o2)nn1C | 13%
CS(=O)(=O)Nc1ccc(OC(=O)C2C3CCCCC32)cc1 (stereo unspecified) | 11%
CC1=NN(c2ncc(C(F)(F)F)cc2Cl)C(=O)c2ccccc2O1 | 6%
COc1ccc(C(=O)c2c[nH]c(C(=O)NC[C@H]3CCCO3)c2)cc1 | 3%
CCCC1CCC(c2ccc(-c3noc(-c4ccc(O)c(F)c4)n3)cc2)CC1 (stereo unspecified) | 4%
COc1cc(C)c2[nH]c3c(c(=O)c2c1)CN(CC(=O)Nc1ccc(C)c(F)c1)CC3 | 8%
N#Cc1cc2cc(Cl)cnc2nc1N1CCCCC1 | 16%
CS(=O)(=O)n1cnc2cc(F)c(F)cc21 | -8%
Cc1c(C)n(C[C@H](O)Cn2c(C(F)(F)F)nc3ccccc32)c2c(Cl)cccc12 | -15%
N#Cc1cc(O)c(-c2c(O)n[nH]c2-c2ccccc2)cc1C#N | 10%
CCOc1cc(Cl)ccc1C(=O)NC1CCN(C[C@H]2CCOC2)CC1 | 5%

Compound | % Inhibition
CC(=O)N1CCn2c(nnc2[C@@H]2CCCN2S(=O)(=O)c2cc(F)ccc2F)C1 | 3%
CC(C)c1nc(O)cc(CN2CCCCC2)n1 | 4%
O=C(c1cn[nH]c1-c1ccccc1)N1CCCCCC1 | 1%
O=C(Nc1ccc2c(c1)c1cc(Br)ccc1n2Cc1ccccc1)c1ccccc1 | 6%
Cc1c(CN(C)C(=O)Cn2ncc(Br)c2C)cnn1C | 4%
Cc1ccc(NC(=O)c2c(C)nc3sc(C(=O)NCc4ccccc4)c(N)c3c2-c2cccs2)c(C)c1 | 11%
Cc1noc(C)c1CC(=O)Nc1cccc(-c2nnco2)c1 | 9%
Cc1cccc(CN(Cc2cccc(C)n2)C[C@H]2CCCCO2)n1 | 90%
O=C(Nc1ccc(OC(F)F)cc1)c1cc(C2CC2)nc2c1c(C1CC1)nn2-c1ccccc1 | -5%
Cc1ccc(S(=O)(=O)Nc2c(S(=O)(=O)c3ccc(C)cc3)c3nc4ccccc4nc3n2CCC(C)C)cc1 | 100%
O=C(Cn1cnc2cc3c(cc21)OCCCO3)Nc1ccc(F)cc1 | 13%
COc1ccc(NC(=O)C2=NN(CC(=O)Nc3cccc(OC)c3)C(=O)CC2)cc1 | -4%
CCOC(=O)c1c(CN2CCOCC2)n(-c2ccc(C)cc2)c2ccc(Oc3nccc(Nc4ccccc4)c3C#N)cc12 | 7%
C[C@@H](CN)N(C)c1ccnc2cc(Br)cnc12 | 96%
CCCC[C@H](CC)C(=O)Nc1c(C)cccc1CC | -8%
O=c1[nH]c2cc(Cl)c(S(=O)(=O)Cl)cc2[nH]1 | 6%
O=c1nc2n(nc1-c1ccccc1)C1(CCC1)Nc1ccccc1-2 | 60%
CCn1cc(C#N)c(=O)c2cc(F)c(N3CCN(Cc4ccccc4)CC3)cc21 | 78%
Cc1ccc(-c2csc(NC(=O)c3cccc(C(=O)Nc4nc(-c5ccc(C)cc5C)cs4)n3)n2)c(C)c1 | -7%
CCc1sc(N(C(=O)CCc2ccccc2)c2ccc(C)cc2C)nc1-c1ccc(OC)cc1 | 9%
O=S(=O)(c1ccco1)N1CC[C@H](Oc2ccccc2)C1 | 10%
Cc1onc(C(=O)NCc2cnn(C)c2C)c1COc1cccc(C(F)(F)F)c1 | -4%

Compound | % Inhibition
O=C(CN1C(=O)COc2cc(Br)ccc21)Nc1cccc2ccccc12 | 9%
CCN(CC)c1ccc(NS(=O)(=O)c2cc(S(=O)(=O)c3ccc(Cl)c(S(=O)(=O)Nc4ccc(N(CC)CC)cc4)c3)ccc2Cl)cc1 | 5%
Cc1cccc(NC(=O)Nc2cc(F)c3[nH]c(=O)ccc3c2)c1 | -7%
COc1ccc(CCc2nnc3n2CCOC3)cc1 | -1%
C[C@](O)(CCc1ccccc1)C(=O)NCCc1ncc[nH]1 | 6%
Cc1ccc(C(=O)N2C[C@@H]3C[C@H](NC(=O)c4cccnc4)[C@H]2C3)cc1F | -1%
CC(C)CC[C@@H](CCNC1CCN(C)CC1)c1ccc(Cl)cc1 | 83%
O=C(C[C@H]1CCN(S(=O)(=O)c2ccc(F)cc2F)C1)NCc1ccccc1 | 10%
CCC(=O)N1CCC(Nc2cccc(-c3nc(C4CC4)n[nH]3)c2)CC1 | -24%
N#Cc1c(N2CCCCC2)ncc2c(=O)c3ccccc3[nH]c12 | 8%
CC(=O)N1CCCN(C(=O)c2ccccc2)CCNC(=O)[C@@H]2CCC[C@@H]21 | 9%
COc1ccc(CC(=O)NCc2nnc3n2CCC3)cc1 | 9%
COc1cccc(-c2nc3n(c2C(=O)Nc2ccccc2C#N)CCS3(=O)=O)c1 | 9%
Cc1ccc(S(=O)(=O)c2c(NS(=O)(=O)c3ccc(F)cc3)n(CCc3ccccc3)c3nc4ccccc4nc23)cc1 | 103%
Cc1ccc(F)cc1S(=O)(=O)N1CC[C@]2(CCN(c3cccnc3)C2)C1 | -20%
CC(C)O[C@@H]1CCN(C[C@H](O)c2ccc(C(F)(F)F)cc2)C1 | 42%
O=C(Cc1cccc2ccccc12)NC(C1CC1)C1CC1 | -12%
Cc1ccc(O)c(CNCC2(c3ccccc3Cl)CCOCC2)n1 | 98%
Cc1cc(C)nc(NCCC[C@H]2CCCCO2)n1 | -15%
Cn1ncc2c(N3CC(=O)N(C4CC4)C3)ncnc21 | -15%
CCc1c(-c2nc(CCN(C)C(=O)c3ccoc3)no2)[nH]c2ccc(C)cc12 | -19%
Cc1noc(C)c1CN1C[C@@H]2Oc3cc(F)ccc3C(=O)N(C)[C@@H]2C1 | 97%
